Data on 13 compounds can be found in PubChem BioAssay (NCATS).

Structures are written as SMILES. Results filed as inconclusive are left out. Activity calls are given as the source filed them. Calls come from the whole dose curve; as a rule, active = well fitted curve in either direction with a large enough effect (not every such curve was filed as active); inconclusive = small, poorly fitted or top-dose-only effect, or another doubt; inactive = flat fitted curve, though single readings scatter.

This test in a line: Stat Signaling Pathway (AID 446).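 Note: SIE-controlled beta-lactamase reporter measured as 460/530 nm FRET emission ratio.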 To be noted: ME-180 (cervical carcinoma) SIE beta-lactamase reporter, IL-6 stimulated, 5 h; series mostly up to 17.2 µM. Put shortly: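 Overnight-plated ME-180 cells bearing a STAT Inducible Element beta-lactamase reporter; 5 h co-exposure to compound and 40 pM IL-6; values normalized to 300 pM IL-6 and 125 nM JAK inhibitor controls.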
Turning to `COc1ccc2nc(S(=O)Cc3ncc(C)c(OC)c3C)[nH]c2c1` (stereo not drawn), the compound was called inactive. Turning to `NC(N)=NC(=O)c1nc(Cl)c(N)nc1N`, the compound was called inactive. In the case of `C1COC(NC(C2CC2)C2CC2)=N1` it was “inactive”; in that of `NC(=O)c1cnccn1`, “inactive”.

In the case of `Cc1[nH]c(=O)c(C#N)cc1-c1ccncc1`, the call was inactive. On to `CC(=O)Oc1ccccc1C(=O)O`, for which the result was inactive. The value for `CNC[C@H](O)c1cccc(O)c1` was “inactive”; that for `O=c1n(CCCN2CCN(c3cccc(Cl)c3)CC2)nc2ccccn12` was “inactive”. In the case of `Cn1cnc([N+](=O)[O-])c1Sc1ncnc2nc[nH]c12` it was “inactive”. Regarding `CCCC(CCC)C(=O)O`, the compound was classed as inactive.

Regarding `CCCCNc1cc(C(=O)O)cc(S(N)(=O)=O)c1Oc1ccccc1`, the outcome was inactive.

`NS(=O)(=O)c1cc2c(cc1Cl)NC=NS2(=O)=O`: the compound was called inactive. In the case of `NCCc1ccc(O)c(O)c1`, the outcome was inactive.
